In PubChem BioAssay (Tox21):
Inconclusive results are not listed. A call without a number means that no potency is given here. Calls of active or inactive are those of the source. Unless noted, calls come from the whole dose curve; as a rule, active = well fitted curve in the direction sought with a large enough effect in the repeat runs; inconclusive = weak or mixed curves; inactive = no such curve, though single readings can be large; an effect the other way counts as inactive or inconclusive.

Tests used:
[1] = qHTS assay for small molecules that induce genotoxicity in human embryonic kidney cells expressing luciferase-tagged ATAD5 (AID 651632); note: nearly all actives have a fitted effect of over 15% in size
Outline: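 A rise in luciferase signal from ATAD5-tagged HEK293T cells marks genetic stress. Cells were exposed to compounds for 16 hr at 37C, 5% CO2, then luciferase was quantified after a 30 min room-temperature incubation with Amplite.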

[2] = qHTS assay for small molecules that induce genotoxicity in human embryonic kidney cells expressing luciferase-tagged ATAD5 - cell viability (AID 651634; calls by dose curve; note: nearly all actives have a fitted effect of over 25% in size; note: potency is the fitted concentration of half-maximal effect)
Outline: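 Cytotoxicity counter-readout: after 15.5 hr compound treatment at 37C, live-cell protease activity in ATAD5-luciferase HEK293T cells measured by CellTiter-Fluor fluorescence, 30 min development at 37C.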

[3] = qHTS assay for small molecule disruptors of the mitochondrial membrane potential - cell viability (AID 720634; calls by dose curve;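 note: human HepG2 liver cancer cells; nearly all actives have a fitted effect of over 20% in size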)
Outline: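 Cytotoxicity was quantified from ATP content by CellTiter-Glo luminescence in the same wells as the MMP dye read-out. HepG2 (2,000 cells/well) were plated overnight and exposed to compounds for 1 hr at 37 C.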

[4] = qHTS assay to test for compound auto fluorescence at 590 nm (red) in HepG2 cells (AID 720674)
Outline: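 1 hr compound incubation on HepG2 cells, 37 C, 5% CO2; plate read ex 540 nm / em 590 nm; intensities reported as Rose Bengal sodium equivalents.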

[5] = qHTS assay to test for compound auto fluorescence at 535 nm (green) in HepG2 cells (AID 720675)
[6] = qHTS assay to test for compound auto fluorescence at 460 nm (blue) in HEK293 cells (AID 720678)
Outline: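 Measured: blue fluorescence (Ex 405/Em 460 nm) of compound-treated HEK293 cells, incubated overnight at 37C with 5% CO2 and scaled to triamterene equivalents.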

[7] = qHTS assay to test for compound auto fluorescence at 590 nm (red) in HEK293 cells (AID 720679)
Outline: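 Using HEK293 cells at 2,000 per well, the screen added 23 nL of each compound after cell attachment and incubated overnight (37C, 5% CO2). The plate reader then captured red-label fluorescence, Ex/Em 540/590nm.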

[8] = qHTS assay to test for compound auto fluorescence at 535 nm (green) in HEK293 cells (AID 720680)
[9] = qHTS assay to test for compound auto fluorescence at 460 nm (blue) in HEK293 cell free culture (AID 720681)
Outline: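 Blue fluorescence (Ex 405/Em 460 nm, triamterene-equivalent) was read immediately after pin transfer of compound or DMSO into medium (DMEM, 10% FBS) without cells.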

[10] = qHTS assay to test for compound auto fluorescence at 535 nm (green) in HEK293 cell free culture (AID 720682)
Outline: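 Fluorescein serves as the green reference fluorophore; each compound's intrinsic emission at 535 nm (excitation 485 nm) is reported as an equivalent amount of that dye, measured in serum-containing DMEM without cells.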

[11] = qHTS assay to test for compound auto fluorescence at 590 nm (red) in HEK293 cell free culture (AID 720683)
Outline: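 Red-channel autofluorescence of compounds in culture medium (DMEM, 10% FBS), no cells, measured at 540/590 nm. Rose Bengal sodium is the reference fluorophore for equivalence.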

[12] = qHTS assay to test for compound auto fluorescence at 590 nm (red) in HepG2 cell free culture (AID 720684)
Outline: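 No cells present: MEM + 10% FBS only. Compound pinned in, red label read (540/590 nm). Activity = fluorescence equivalent to Rose Bengal sodium.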

[13] = qHTS assay to test for compound auto fluorescence at 460 nm (blue) in HepG2 cell free culture (AID 720685)
Outline: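 Cell-free plates of MEM plus 10% FBS received 23 nL compound or DMSO vehicle; blue-channel (405/460 nm) intensity scored against triamterene as reference fluorophore.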

[14] = qHTS assay to test for compound auto fluorescence at 535 nm (green) in HepG2 cell free culture (AID 720686)
[15] = qHTS assay to test for compound auto fluorescence at 460 nm (blue) in HepG2 cells (AID 720687)
Outline: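 Blue-channel autofluorescence (Ex/Em 405/460 nm, triamterene-equivalent) was measured after 1 hr compound exposure at 37 C, 5% CO2. Cells were HepG2, plated overnight at 37 C in MEM plus 10% FBS.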

[16] = biological target: Glucocorticoid receptor (Homo sapiens) (UniProt P04150); assay: qHTS assay to identify small molecule agonists of the glucocorticoid receptor (GR) signaling pathway (AID 720691; active = well fitted activation curve with a large enough effect in the signal ratio in the repeat runs, not every such curve was filed as active; the % refers to the signal ratio); settings: GR-bla HeLa, beta-lactamase reporter ratio, 18 h; activation: at 62.4 µM (top of the series)
Outline: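 Agonist-mode qHTS in HeLa cells stably expressing a glucocorticoid-response-element beta-lactamase reporter. Fluorescence intensity read with FRET substrate (2 h, room temperature) after 18 h compound treatment at 37 C.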

[17] = qHTS assay for small molecule disruptors of the mitochondrial membrane potential (AID 720635); note: potency is the fitted concentration of half-maximal effect
Outline: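 Mitochondrial membrane potential tracked with Mito-MPS dye, red aggregates (ex 540/em 590 nm) against green monomers (ex 490/em 535 nm). Compound treatment 1 hr at 37C, dye 30 min in HepG2.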

[18] = biological target: Glucocorticoid receptor (Homo sapiens) (UniProt P04150); assay: qHTS assay to identify small molecule antagonists of the glucocorticoid receptor (GR) signaling pathway (AID 720692; active = well fitted inhibition curve with a large enough effect in the signal ratio in the repeat runs, not every such curve was filed as active; the % refers to the signal ratio; note: potency is the fitted concentration of half-maximal effect)
Outline: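 Inhibition of dexamethasone-driven (5 nM final) beta-lactamase expression was measured in GRE-reporter HeLa cells over 18 h at 37C. Fluorescence was read after 2 h with the B/G FRET substrate at room temperature.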

Sequence of Glucocorticoid receptor (Homo sapiens) (P04150 whole entry, looked up): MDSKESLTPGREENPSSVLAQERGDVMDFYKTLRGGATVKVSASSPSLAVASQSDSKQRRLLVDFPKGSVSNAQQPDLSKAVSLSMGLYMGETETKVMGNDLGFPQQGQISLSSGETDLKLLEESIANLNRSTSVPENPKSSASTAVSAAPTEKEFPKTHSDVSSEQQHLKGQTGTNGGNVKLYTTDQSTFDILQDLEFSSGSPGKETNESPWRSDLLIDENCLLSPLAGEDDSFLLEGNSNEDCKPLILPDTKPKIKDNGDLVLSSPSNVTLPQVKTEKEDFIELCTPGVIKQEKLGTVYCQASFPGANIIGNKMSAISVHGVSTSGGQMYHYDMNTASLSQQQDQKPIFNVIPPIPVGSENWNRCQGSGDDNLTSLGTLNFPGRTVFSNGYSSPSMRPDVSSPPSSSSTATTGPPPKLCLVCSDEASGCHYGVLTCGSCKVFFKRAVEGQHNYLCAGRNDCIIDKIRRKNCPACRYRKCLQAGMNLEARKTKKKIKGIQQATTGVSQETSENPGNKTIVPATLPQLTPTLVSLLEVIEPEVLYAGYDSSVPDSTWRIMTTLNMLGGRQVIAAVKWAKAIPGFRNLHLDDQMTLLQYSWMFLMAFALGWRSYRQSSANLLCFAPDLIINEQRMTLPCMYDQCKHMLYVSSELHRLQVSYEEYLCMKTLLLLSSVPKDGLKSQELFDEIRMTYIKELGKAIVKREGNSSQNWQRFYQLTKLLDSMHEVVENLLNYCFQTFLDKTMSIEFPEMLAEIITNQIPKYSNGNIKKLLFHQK

SMILES | Potency [1] | Potency [2] | Potency [3] | Potency [4] | Potency [5] | Potency [6] | Potency [7] | Potency [8] | Potency [9] | Potency [10] | Potency [11] | Potency [12] | outcome [13] | Potency [14] | outcome [15] | Potency [16] | Potency [17] | Potency [18]
Cc1cc(C(=O)NNCc2ccccc2)no1 | inactive | inactive | inactive | inactive | inactive | inactive | inactive | inactive | inactive | inactive | inactive | inactive | inactive | inactive | inactive | inactive | – | –
CCC(=O)OCC(=O)[C@@]1(OC(=O)CC)[C@@H](C)C[C@H]2[C@@H]3CCC4=CC(=O)C=C[C@]4(C)[C@@]3(F)[C@@H](O)C[C@@]21C | inactive | inactive | inactive | inactive | inactive | inactive | inactive | inactive | inactive | inactive | inactive | inactive | inactive | inactive | inactive | – | 23.7 µM (active) | –
CO[C@H]1C[C@@H]2CC[C@@H](C)[C@@](O)(O2)C(=O)C(=O)N2CCCC[C@H]2C(=O)O[C@H]([C@H](C)C[C@@H]2CC[C@@H](OC(=O)C(C)(CO)CO)[C@H](OC)C2)CC(=O)[C@H](C)/C=C(\C)[C@@H](O)[C@@H](OC)C(=O)[C@H](C)C[C@H](C)/C=C/C=C/C=C/1C | inactive | inactive | inactive | inactive | inactive | inactive | inactive | inactive | inactive | inactive | inactive | inactive | inactive | inactive | inactive | – | – | –
CCC(CN)CC(C)CCNCC(O)CNCC(C)CC(CC)CN (stereo not drawn) | inactive | inactive | inactive | inactive | inactive | inactive | inactive | inactive | inactive | inactive | inactive | inactive | inactive | inactive | inactive | inactive | inactive | inactive
C[C@@H]1CCC2[C@@H](C)[C@@H](O)O[C@@H]3O[C@@]4(C)CC[C@@H]1[C@@]23OO4 (stereo partly drawn) | inactive | 13.3 µM (active) | inactive | inactive | inactive | inactive | inactive | inactive | inactive | inactive | inactive | inactive | – | inactive | inactive | inactive | inactive | inactive
CN1CCN(CCCN2c3ccccc3Sc3ccccc32)CC1 | inactive | inactive | inactive | inactive | inactive | inactive | inactive | inactive | inactive | inactive | inactive | inactive | inactive | inactive | inactive | inactive | – | inactive
CC(CN(C)C)CN1c2ccccc2Sc2ccc(C(F)(F)F)cc21 (stereo not drawn) | inactive | inactive | inactive | inactive | inactive | inactive | inactive | inactive | inactive | inactive | inactive | inactive | inactive | inactive | inactive | inactive | – | –
CCCCCCCCCCCCCCCC(=O)O[C@@H]1CC(C)=C(/C=C/C(C)=C/C=C/C(C)=C/C=C/C=C(C)/C=C/C=C(C)/C=C/C2=C(C)C[C@@H](OC(=O)CCCCCCCCCCCCCCC)CC2(C)C)C(C)(C)C1 | inactive | inactive | inactive | inactive | inactive | inactive | inactive | inactive | inactive | inactive | inactive | inactive | inactive | inactive | inactive | inactive | inactive | 12 µM (active)
CCC[C@@]1(CCc2ccccc2)CC(O)=C([C@H](CC)c2cccc(NS(=O)(=O)c3ccc(C(F)(F)F)cn3)c2)C(=O)O1 | inactive | inactive | inactive | inactive | inactive | inactive | inactive | inactive | inactive | inactive | inactive | inactive | inactive | inactive | inactive | inactive | 23.7 µM (active) | –
CC1=C[C@H](O)CC(C)(C)[C@H]1/C=C/C(C)=C/C=C/C(C)=C/C=C/C=C(C)/C=C/C=C(C)/C=C/C1=C(C)C[C@@H](O)CC1(C)C | inactive | inactive | inactive | inactive | inactive | inactive | inactive | inactive | inactive | inactive | inactive | inactive | inactive | inactive | inactive | inactive | – | 23.9 µM (active)
CCC(=O)c1ccc2c(c1)N(CCCN1CCN(CCO)CC1)c1ccccc1S2 | inactive | 26.6 µM (active) | inactive | inactive | inactive | inactive | inactive | inactive | inactive | inactive | inactive | inactive | inactive | inactive | inactive | – | – | –
C=C1C(=C/C=C2\CCC[C@]3(C)[C@@H]([C@H](C)/C=C/[C@H](C)C(C)C)CC[C@@H]23)C[C@@H](O)C[C@@H]1O | inactive | inactive | inactive | inactive | inactive | inactive | inactive | inactive | inactive | inactive | inactive | inactive | inactive | inactive | inactive | – | – | –
C#C[C@]1(O)CC[C@H]2[C@@H]3CCC4=CCCC[C@@H]4[C@H]3C(=C)C[C@@]21CC | inactive | inactive | inactive | inactive | inactive | inactive | inactive | inactive | inactive | inactive | inactive | inactive | inactive | inactive | inactive | – | 21.1 µM (active) | –
